# From PubChem
# AT treatment – qHTS Assay for Identifying a Potential Treatment of Ataxia-Telangiectasia; F2112 A-T fibroblasts, KAP-1 phosphorylation AlphaLISA; neocarzinostatin DNA damage 30 min before lysis; Potency, µM (highest dose often 57.5 µM), inactives show top-dose activation, hits mostly activators; hit rate 0.19% among 320,000; AID 485349, 2010; note: potency is the fitted concentration of half-maximal effect; % of control where 0% means no effect; nearly all actives have a fitted effect of over 45% in size
#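 ATM-like activity read as KAP-1 phosphorylation via AlphaLISA donor/acceptor antibody pairs after lysis and 6 hr at 25C. Cells were ATM-null patient fibroblasts (F2112, hTERT), dosed 60 min, then exposed to the DSB inducer NCS for 30 min.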
# RGS4 inh – Inhibitors of Regulator of G Protein Signaling (RGS) 4: qHTS. Transcreener GDP fluorescence polarization, RGS4-accelerated GTP hydrolysis. Potency, µM (titrated, usually from 114 µM), inactives show top-dose activity change, negative = inhibition, actives largely listed as inhibitors. hit rate 0.039% among 390,000. AID 504845, 2011; note: potency is the fitted concentration of half-maximal effect; % is set by controls: 0 for no effect and ±100 for the full control effect; nearly all actives have a fitted effect of over 75% in size
# Target sequence (P49798 whole entry, looked up): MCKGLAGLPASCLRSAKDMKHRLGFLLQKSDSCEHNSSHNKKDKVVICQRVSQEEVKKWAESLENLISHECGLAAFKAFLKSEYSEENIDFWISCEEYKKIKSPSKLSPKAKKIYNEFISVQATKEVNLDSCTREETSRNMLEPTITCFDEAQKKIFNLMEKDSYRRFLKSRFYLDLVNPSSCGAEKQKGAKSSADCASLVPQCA
#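 MLSMR compounds (23 nl, pin-transferred) preincubated 10 min at room temperature with a 500nM (2x) first reagent, then RGS4 at 900nM (2x) plus Transcreener GDP mix added; fluorescence polarization (620/688 nm) read before and after 90 min at 30 °C.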
# Apoferritin bind – qHTS Assay for Identification of Novel General Anesthetics; apoferritin/1-aminoanthracene competitive binding, fluorescence; Potency, µM (top dose mostly 77.5 µM), for the others: at the top dose activity change, negative = displacement, most hits filed as inhibitors; hit rate 0.074% among 350,000; note: potency is the fitted concentration of half-maximal effect; % is set by controls: 0 for no effect and ±100 for the full control effect; nearly all actives have a fitted effect of over 20% in size
# Target sequence (P02791 2-175 limits assumed): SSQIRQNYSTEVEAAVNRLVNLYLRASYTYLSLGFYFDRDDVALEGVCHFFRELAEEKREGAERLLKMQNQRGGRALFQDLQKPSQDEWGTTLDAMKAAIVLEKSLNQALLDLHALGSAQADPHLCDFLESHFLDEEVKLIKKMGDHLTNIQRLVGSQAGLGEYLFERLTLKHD
#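 Concentration-response curves derived by four-parameter Hill fitting of normalized fluorescence, where compounds displaced 1-AMA from 10 uM horse apoferritin following a brief 10 min room-temperature incubation; propofol titration acted as positive control.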
# LDHA inh – qHTS assay for inhibitors of human lactate dehydrogenase. activity change, % (values are at about 110 or 230 µM). purified LDHA, NADH/diaphorase-resazurin fluorescence; stronger effect = lower value. hit rate 0.15% among 480,000; in the data active = activity change below about -30%; inconclusive = mostly about -25% to -30%;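 note: plate controls were DMSO wells for no effect and wells without enzyme for full effect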
#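 Human LDH5 (2 nM) was incubated with 0.06 mM NADH and 0.2 mM pyruvate for 5 min at room temperature in Tris pH 7.4. Remaining NADH was coupled through diaphorase/resazurin, and resorufin fluorescence was read at 0 and 20 min.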
# * marks the source's active call; other numbers are inactive results; ? = inconclusive; . = no result given; ! = not active in a repeat; [ ] = dose if it differs, or a comment. Compounds with a hit are over-represented: about 0.35% of the library has one in this group of screens. Unless noted, calls come from the whole dose curve; as a rule, active = well fitted curve in the direction sought with a large enough effect; inconclusive = small, poorly fitted or top-dose-only effect, or another doubt; inactive = no such curve, though single readings can be large; an effect the other way counts as inactive or inconclusive.
SMILES,AT treatment,RGS4 inh,Apoferritin bind,LDHA inh
O=C1NC(=O)C(=Cc2ccccc2Oc2ccc(F)cc2)C(=O)N1,-2%,?,-19%,-40*
Nc1c(C(=O)NCCN2CCOCC2)c2nc3ccccc3nc2n1Cc1ccccc1,20µM*,10%,121%,-3
Fc1ccc(C(OCCN2CCN(CCCc3ccccc3)CC2)c2ccc(F)cc2)cc1,.,38µM*!,-2%[29.3 µM],1
COc1ccc(OCCOc2cccc(C=C3C(=O)NC(=O)NC3=O)c2)cc1,-10%,.,?,.
S=C(NCCc1ccccc1)N1Cc2cc(-c3ccccc3)ccc2-n2nncc2C1,.,.,.,-6
Cc1ccc(N2CC(C(=O)OCC(=O)Nc3ccc(C#N)c(Cl)c3)CC2=O)cc1 (stereo not drawn),.,.,.,-4
CC(C)(c1ccccc1)c1ccc(O)c(C(C)(C)c2ccccc2)c1,.,.,.,17
N#Cc1ccc(NC(=O)CCC2CCCC2)cc1Cl,.,.,.,-1
Cc1[nH]nc2c1C(c1ccc(-c3ccc(F)cc3)o1)SCC(=O)N2 (stereo not drawn),.,.,.,22
CCOC(=O)CNC(=O)N1Cc2cc(-c3ccccc3)ccc2-n2nncc2C1,.,.,.,-2
CCOC(=O)CNC(=O)N1Cc2ccccc2-n2nncc2C1,.,.,.,-33*
O=C1NC(=S)NC(=O)C1=Cc1ccc(Br)s1,-6%,?,-8%,-38*
CCOc1ccc(-c2c(C)n(-c3ccc(OCC)cc3)c3[n+]2CCCCC3)cc1,18µM*,-8%,-6%,10
COc1cccc(N2C(=O)NC(=O)/C(=C/c3ccc4c5c(cccc35)CC4)C2=O)c1,18%,.,65%,.
COc1ccc(CN2CCN(Cc3ccccc3OC)CC2)cc1,-12%,-8%,-9%,-37*
Cc1cc(C)cc(N2C(=O)NC(=O)C3(Cc4cc(C)ccc4N(C)C3)C2=O)c1 (stereo not drawn),.,.,.,10
Cc1cc2c(C(C)C)c(O)c(O)c(C=O)c2c(O)c1-c1c(C)cc2c(C(C)C)c(O)c(O)c(C=O)c2c1O,-16%,4.2µM*,?,-14
CC1(C(=O)O)CCCC2(C)c3cc(O)ccc3CCC12 (stereo not drawn),.,37%,.,1
COc1ccc(N2C(=O)NC(=O)/C(=C\c3ccccc3[N+](=O)[O-])C2=O)cc1,11%,?,-13%,?
NCC(O)c1cc(O)c(O)cc1F (stereo not drawn),4%,19µM*!,.,-14
C[C@]1(C(=O)O)CCC[C@]2(C)c3cc(O)ccc3CC[C@@H]12,.,1.1µM*,.,.
N#CC(C#N)=Cc1ccc(O)c(O)c1,-12%,19µM*!,.,-3
Cc1ccc(CN2CCN(Cc3ccccc3F)CC2)cc1,1%,-3%[56.9 µM],-4%,-35*
CCOc1ccc(N2C(=O)NC(=O)/C(=C\c3ccccc3[N+](=O)[O-])C2=O)cc1,-23%,?,-10%,-53*
Cc1ccc(CN(CCc2ccccc2)Cc2ccccc2)o1,.,.,.,3
SMILES,AT treatment,RGS4 inh,Apoferritin bind,LDHA inh
COc1ccccc1N1CCN(Cc2ccc(Cl)cc2Cl)CC1,.,-13%,-9%,-16
[O]=[Sb]([OH])([OH])[c]1ccccc1,.,?,.,-38*
COC(=O)C1=C(c2ccc(Cl)c(C(F)(F)F)c2)C[C@@H]2CC[C@H]1N2C(=O)NCCOc1ccc(OC)cc1,20µM*,6%,.,6
CN(CCOc1ccc(C=C2C(=O)NC(=O)NC2=O)cc1)c1ccccn1,0%,?,?,-32*
S=C(NCCc1ccccc1)N1Cc2ccccc2-n2nncc2C1,.,.,.,-36*
Cc1ccc(S(=O)(=O)Oc2ccccc2C=C2C(=O)NC(=O)NC2=O)cc1,.,.,.,-11
CCOc1ccc(N2C(=O)/C(=C/c3ccco3)C(=O)NC2=S)cc1,-17%,-107%,-19%,-37*
CCOc1ccccc1N1C(=O)NC(=O)/C(=C/c2ccc3c4c(cccc24)CC3)C1=O,28%,?,59%,-72*
N#Cc1c(-c2cccc(-c3no[n+]([O-])c3C#N)c2)no[n+]1[O-],.,.,.,3
Cn1c[n+](C)cc1C(O)c1ccccc1 (stereo not drawn),-2%,?,-2%,-61*!
COc1cc(/C=C(/C)[N+](=O)[O-])cc(OC)c1OC,.,.,.,3
